Source: PubChem (National Center for Advancing Translational Sciences (NCATS))
Shown are actives, neighbours in structure and some others; about 0.51% of the full set was active somewhere.
FMDV FLuc – FMDV antiviral activity by firefly signal; 0.23% of 120,000 active; AID 1745856; FMDV antiviral cell assay, firefly luciferase signal; Potency, µM (highest dose often 57.5 µM), for inactives: at the top dose activity change, negative = inhibition, most hits filed as inhibitors; further: nearly all actives have a fitted effect of over 60% in size
FMDV RLuc – FMDV antiviral activity by Renilla signal. FMDV replicon cells, Renilla luciferase signal. Potency, µM (top dose mostly 57.5 µM), without a hit: at the top dose activity change, negative = inhibition, usual class: inhibitors. 0.32% of 120,000 active. AID 1745857; further: nearly all actives have a fitted effect of over 55% in size
Active calls of the source: *; ? = inconclusive; [ ] = remark or other dose. The call rests on the fitted dose curve. On the % scale 0 is the no-effect control and ±100 the full control effect; potency means the concentration at half of the fitted maximal effect.

SMILES	FMDV FLuc	FMDV RLuc
CCN(CC)C(=S)SCC(=O)Nc1ccc(N(CC)C(C)C)cc1	18.8%	-6.0%[1.06 µM]
CCCCS(=O)(=O)c1oc(-c2ccc(F)cc2)nc1S(=O)(=O)c1ccccc1	28.2µM*	5.6%
O=C(O)C/C(=C/c1cccnc1)c1nc2ccccc2s1	23.3%	-0.3%
C(=Nc1ccccc1)c1ccc(-c2cccs2)s1	?	8.91µM*
O=C(/C=C/N1CCC(Cc2ccccc2)CC1)C(F)(F)F	-16.2%	?
Cc1cc(N2CCCC2)nc(Nc2ccc(NC(=O)c3c(F)cccc3F)cc2)n1	24.3%	5.4%
CC(C)c1ccc2oc(-c3cccc(NC(=O)c4cccnc4)c3)nc2c1	22.9%	6.9%
O=C(Nc1ccc(S(=O)(=O)N2CCCCC2c2cccnc2)cc1)c1ccc(Br)cc1 (stereo unspecified)	25.1µM*	?
COc1cccc(C2CC(=O)Nc3nc(N)sc32)c1OCc1ccc(F)cc1 (stereo unspecified)	-10.7%	-7.8%
CCN(CC(=O)Nc1ccccc1OC)C(=O)c1ccc(-c2cc(Cl)ccc2Cl)o1	-7.5%	-9.7%
Cc1noc(C)c1COc1ccc(CC(=O)Nc2ncccc2O)cc1	8.2%	7.9%
CCN1CCN(c2cc(-c3ccc(F)cc3)c3c(n2)CCCCCC3)CC1	?	11.2µM*
Cc1ccc(N2C(=O)c3ccccc3NC23CCSC3)cc1 (stereo unspecified)	65.8%	4.9%
CCOc1ccc(NC(=O)c2cccc(CN3CCCC3=O)c2)cc1	73.2%	-2.6%
CCCOc1ccc(C(=O)Nc2ccc(-c3cc4ccccc4oc3=O)c(C)c2)cc1	7.94µM*	4.47µM*
Cc1nc(-c2ccc(C)c(N3CCN(C(=O)Nc4cccc(Cl)c4C)CC3)c2)no1	25.1µM*	?
Cc1nc(N2CCCC2)ncc1C(=O)NCc1ccc(F)cc1	6.5%	10.1%
CCCCOC(=O)COc1ccc2c(=O)c(-c3ccccc3OC)coc2c1	-7.1%	-10.3%
O=C(NC1CCCCCC1)c1ccc2ncsc2c1	101.2%	20.8%
COc1cc(/C=C/C(=O)c2ccccc2C)cc(OC)c1OC(F)F	?	28.2µM*
S=C(NCCCc1ccccc1)Nc1ccc(Br)cc1Cl	0.0%	284.5%
CCc1cc2c(=O)c(Oc3ccc(F)cc3)c(C(F)(F)F)oc2cc1OC(C)=O	14.1µM*	10µM*
CCOCCCNc1nc(-c2ccc(S(=O)(=O)N3CCCCCC3)cc2)cs1	?	-22.5%
CCNc1cc(C)nc(Nc2ccc(NC(=O)c3ccccc3F)cc2)n1	?	28.2µM*
Cc1ccc(C)c(N2CCN(C(=O)Cn3c(C)c4cnn(-c5ccccc5)c(=O)c4c3C)CC2)c1	25.1µM*	22.4µM*
SMILES	FMDV FLuc	FMDV RLuc
Cn1nc(CC(=O)Nc2ccc(O)cc2)c2ccccc2c1=O	?	-23.8%
O=C(c1ccc(N2CCCN(Cc3ccccc3)C2=O)cc1)N1CCN(c2ccccc2)CC1	?	-13.7%
Cc1ccc(S(=O)(=O)Cc2nc(-c3ccc(C(=O)NCCN4CCCCCC4)cc3)oc2C)cc1	-21.7%	-3.2%
O=C1CC(c2ccc(Cl)cc2)CC2=C1C=Nc1ccccc1N2 (stereo unspecified)	0.0%	-9.4%
COc1cc(C2CC(=O)Nc3c2sc(C(=O)O)c3-c2ccc(F)cc2)cc(OC)c1OC (stereo unspecified)	-2.9%	0.2%
Cc1ccc(NC(=O)N2CCN(c3cc(-c4noc(C)n4)ccc3C)CC2)c(C)c1	11.4%	-3.7%
C/C(=N/NC(N)=S)C1CC2CCC1C2 (stereo unspecified)	3.8%	-1.7%
Cc1ccc(C2C(C#N)=C(N)Oc3c2ccc2ccccc32)cc1 (stereo unspecified)	210.7%	83.4%
O=S(=O)(Nc1nc2ccccc2nc1Nc1ccc(F)cc1)c1ccc(F)cc1	2.51µM*	3.55µM*
COc1ccccc1Nc1nc2ccccc2nc1NS(=O)(=O)c1ccc(Cl)s1	0.9%	2.2%
CC(=O)N1CCN(Cc2csc(-c3ccc(C(F)(F)F)cc3)n2)CC1	20µM*	12.6µM*
O=C(CCCCl)Nc1ncc(Cc2cccc(Cl)c2)s1	0.0%	12.3%
COc1ccc(/C=C/C(=O)c2cccs2)cc1O	0.0%	33.2%
CCc1c(C)sc(NC(=O)C2CCCCC2)c1C#N	126.8%	7.0%
O=C(/C=C/c1ccc(Cl)c(Cl)c1)c1ccccc1OC(F)F	28.0%	39.1%
Cc1cc(C)n(-c2nc3c(c(=O)n(CCc4ccccc4)c(=O)n3C)n2CCC(C)C)n1	?	5.01µM*
CCOc1c(OC)cc(Br)c2cc(C(=O)O)[nH]c12	16.9%	8.9%
COC1CC(OC2CCC3(/C=N/O)[C@H]4CCC5(C)C(C6=CC(=O)OC6)CCC5(O)[C@@H]4CCC3(O)C2)OC(C)C1O (stereo partly specified)	?	0.355µM*
COc1ccc(Oc2c(C)oc3cc(OS(C)(=O)=O)ccc3c2=O)cc1	12.6µM*	?
Cc1ccccc1OCC(O)CN1CCN(c2nccs2)CC1 (stereo unspecified)	-5.4%	-11.6%
Cc1ccc(C)c(NC(=O)COC(=O)c2ccc3ccccc3n2)c1	-4.8%	-14.5%
Cc1nc2cc(NC(=O)c3ccc(C(C)(C)C)cc3)ccc2o1	7.94µM*	4.47µM*
COc1ccc(CNCCc2c(C)[nH]c3ccc(OC)cc23)c(F)c1	8.91µM*	7.08µM*
Fc1ccc(-c2ccc(CNCC3CCNCC3)o2)cc1	-27.3%	-28.5%
CCn1c(SCC(=O)c2ccc(C#N)cc2)nnc1-c1ccccc1C	-7.0%	-2.5%
SMILES	FMDV FLuc	FMDV RLuc
CCCCCOc1ccc(C(=O)C(CCC(CNC(C)(C)C)C(=O)c2ccc(OCCCCC)cc2)CNC(C)(C)C)cc1 (stereo unspecified)	-6.5%	-19.6%
C1CCC(NCC2CCN(C3CC3)C2)C1 (stereo unspecified)	18.1%	4.7%
CC(C)(C)c1ccc(N=Cc2cccs2)cc1	4.1%	3.6%
CCOc1ccc(C(=O)Nc2ccc(-n3nncc3-c3ccc(OC)cc3)cc2)cc1	-14.3%	-5.1%
Cc1cc(Nc2ccccc2)nc(Nc2ccc(NC(=O)c3ccc(Cl)cc3)cc2)n1	14.1µM*	12.6µM*
CCc1ccc(-c2nc3cc(NC(=O)c4ccc(C)c(C)c4)ccc3o2)cc1	29.0%	1.7%
Cn1cc(C2Nc3ccccc3C(=O)N2c2ccc(Cl)cc2)c(=O)n(C)c1=O (stereo unspecified)	188.2%	3.7%
COc1ccccc1CNC(=O)c1c(O)nc2c(C)cccn2c1=O	?	35.5µM*
Cn1nc(CC(=O)NCc2ccc(F)cc2)c2ccccc2c1=O	-29.3%	?
CCCCN(Cc1cc2cc(OC)ccc2[nH]c1=O)S(C)(=O)=O	4.0%	-0.5%
CN(Cc1ccc2ccccc2c1)C(=O)CN(C)c1ncnc2nc[nH]c12	31.6µM*	?
COc1cc(CN(C(=O)c2cccc(Cl)c2)c2ccccn2)cc(OC)c1OC	?	65.5%
COc1ccc(NC(=O)c2nc(S(=O)(=O)Cc3ccc(C)cc3)ncc2Cl)cc1	0.0%	13.9%
Cc1ccc([N+](=O)[O-])[c]2c1[O][Hg]2	2.82µM*	?
COc1ccc(N2CCN(S(=O)(=O)c3csc(C(N)=O)c3)CC2)cc1	-8.3%	-15.1%
O=c1c2c(-c3ccc(Br)cc3)csc2ncn1-c1ccccc1	1.3%	-1.9%
Fc1ccc(COc2cccc(CNCC3CCNCC3)c2)cc1	?	31.6µM*
Cc1csc(NC(=O)c2ccc(Oc3ccc(Br)cc3)nc2)n1	?	12.6µM*
